Compound activity deposited in PubChem by National Center for Advancing Translational Sciences (NCATS).
EPAC1 ag val: human EPAC1 agonism, validation; O95398; EPAC1 Rap1b BODIPY-GDP exchange, fluorescence; Potency, µM, without a hit: max response, positive = active, actives largely listed as activators; 1% of 16,000 active; note: nearly all actives have a fitted effect of over 70% in size
EPAC2 antag: human EPAC2 antagonism, validation; EPAC2 Rap1B BODIPY-GDP exchange, fluorescence; Potency, µM (titrated, usually from 112 µM), without a hit: at the highest dose activity, negative = inhibition, most hits filed as inhibitors; 1.7% of 16,000 active; AID 1645886;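 note: 100% = activation by cAMP agonist control; nearly all actives have a fitted effect of over 40% in size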
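Fluorescent exchange read-out: 100 nM EPAC2 with 250 nM RAP1B–BODIPY-GDP and 50 uM GDP; BODIPY-GDP release lowers fluorescence. Read at 480/540 nm every 5 min for 30 min at room temperature; normalized to 6.5 mM cAMP.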
* = called active by the depositor; i = inactive; ? = inconclusive; ! = not confirmed by another sample; [ ] = dose if it differs, or a comment. A selection: hits, their analogues and other compounds. The true share with any hit is near 3.1%. Calls come from the whole dose curve; as a rule, active = well fitted curve in the direction sought with a large enough effect; inconclusive = small, poorly fitted or top-dose-only effect, or another doubt; inactive = no such curve, though single readings can be large; an effect the other way counts as inactive or inconclusive. Unless noted, % is set by controls: 0 for no effect and ±100 for the full control effect; potency is the fitted concentration of half-maximal effect.

SMILES	EPAC1 ag val	EPAC2 antag
CCC(C)[C@H]1O[C@]2(C=C[C@@H]1C)C[C@@H]1C[C@@H](C/C=C(\C)[C@@H](O[C@H]3C[C@H](OC)[C@@H](O[C@H]4C[C@H](OC)[C@H](NC(C)=O)[C@H](C)O4)[C@H](C)O3)[C@@H](C)/C=C/C=C3\CO[C@@H]4[C@H](O)C(C)=C[C@@H](C(=O)O1)[C@]34O)O2 (stereo partly specified)	-10%	-8%
O=C1NC(=O)[C@H]2[C@@H]1[C@@H]1C=C[C@H]2C1	8%	-10%
Cc1cc2nc3c(=O)[nH]c(=O)nc-3n(C[C@H](O)[C@H](O)[C@H](O)COP(=O)(O)OP(=O)(O)OC[C@H]3O[C@@H](n4cnc5c(N)ncnc54)[C@H](O)[C@@H]3O)c2cc1C	112µM*	i
CCOC(=O)N1CCC(=C2c3ccc(Cl)cc3CCc3cccnc32)CC1	16%	35µM*!
COC(=O)N1CCC2(CC1)CCN(c1cccc(-c3ccccc3)c1)CC2	100µM*	-29%
COCC(=O)Nc1cc(C(=O)N2CCN(C)C(c3ccccc3)C2)c2c(c1)nc(-c1ccncc1)n2C (stereo unspecified)	-9%	3%
Nc1ncnc2c1nc(Br)n2C1CC(O)C(CO)O1 (stereo unspecified)	-3%	-6%
NC(=O)[C@@H]1C[C@]2(NC(=O)NC2=O)c2cc(F)ccc2O1	-22%	-6%
COc1ccccc1-c1oc2ccccc2c(=O)c1OC	5%	?
COCC(=O)Nc1cc(C(=O)N2CCc3c([nH]c4ccccc34)C2)cc2nc(-c3ccccc3)n(C)c12	1%	?
COC(=O)c1c(OCc2cccnc2)cc(=O)n2c1CCN(Cc1cc3c(cc1Cl)OCO3)CC2	3%	-2%
CCCCCCCCCCCCCCCC[N+](C)(C)CC	-65%	56µM*
O=c1cc(O)cc(/C=C/c2ccc(O)c(O)c2)o1	2%	-2%
FC(F)(F)C(Cl)Br (stereo unspecified)	-43%	-19%
CN(Cc1ccco1)c1nc(-c2ccccc2Cl)nc2ccccc12	100µM*	-30%
O=C1NC(=O)/C(=C/c2ccc(-c3ccc(F)cc3O)o2)S1	-14%	7.9µM*
CC(C)(O)C#Cc1ccc(C(=O)NCCN2Cc3ccccc3OC(c3ccccc3F)C2)o1 (stereo unspecified)	26%	?
CC(C)[C@H]1COCCS(=O)(=O)N1Cc1ccc(Cl)cc1	-49%	?
CC(C)c1c(O)ccc2c1CCC1[C@@](C)(CO)CCC[C@@]21C (stereo partly specified)	28%	-22%
CO[C@H]1C[C@@H]2CC[C@@H](C)[C@@](O)(O2)C(=O)C(=O)N2CCCC[C@H]2C(=O)O[C@H]([C@H](C)C[C@@H]2CC[C@@H](O)[C@H](OC)C2)CC(=O)[C@H](C)C=C(C)[C@@H](O)[C@@H](OC)C(=O)[C@H](C)C[C@H](C)/C=C/C=CC=C1C	-64%	?
COc1ccccc1CC(=O)NCC1Cc2cc(F)cc(-c3cncnc3)c2O1 (stereo unspecified)	3%	-20%
COc1ccc2c(c1)c(CC(=O)O)c(C)n2Cc1ccc(Cl)cc1	1%	-25%
Nc1c(S(=O)(=O)O)cc(Nc2ccc(Nc3nc(Cl)nc(Nc4ccc(S(=O)(=O)O)cc4)n3)c(S(=O)(=O)O)c2)c2c1C(=O)c1ccccc1C2=O	?	79µM*
CCCCCCCC[N+](C)(C)CCCCCCCC	20%	4%
CN1CCN(c2ncc3nc(-c4cccs4)c(=O)n(Cc4cccs4)c3n2)CC1	-12%	4%
SMILES	EPAC1 ag val	EPAC2 antag
O=C(c1n[nH]c2c1CCCC2)N1CCOc2ccc(C(O)C3CCCCC3)cc2C1 (stereo unspecified)	-3%	?
C=C(c1ccc2ccccc2n1)c1cccs1	-2%	?
CC(C)(C)NCC(O)CSc1nc(-c2ccc(C(N)=O)s2)cs1 (stereo unspecified)	-2%	3%
COCc1ccc(CN2CCOc3c(cc(-c4cc(C)c5cccc(OC)c5n4)cc3OC)C2)o1	6%	?
O=C(c1cnccn1)N1CCC[C@@]2(CCN(C(c3ccccc3)c3ccccc3)C2)C1	7%	50µM*
CCCCCCCN(c1ccccc1)C1C[C@H]2CCCC(=O)N3CC[C@@H](C1)[C@@H]23 (stereo partly specified)	-21%	?
COC(=O)c1c(OC)cc2c(c1C)Oc1c(Cl)c(OC(C)=O)c(Cl)c(C)c1C(=O)O2	-25%	11µM*
COc1ccccc1N1CCN(c2nc(CNC(=O)c3sc(C)nc3C)nc3ccccc23)CC1	-5%	-8%
CN(C)c1ncc2ncc(=O)n(Cc3cccs3)c2n1	-6%	45µM*
CNCC(=O)N[C@@H](CCCN=C(N)N)C(=O)N[C@H](C(=O)N[C@@H](Cc1ccc(O)cc1)C(=O)N[C@H](C(=O)N[C@@H](Cc1cnc[nH]1)C(=O)N1CCC[C@H]1C(=O)N[C@@H](C)C(=O)O)C(C)C)C(C)C	-1%	-9%
COC(=O)C1=C(C)NC(C)=C(C(=O)OC(C)(C)CN(C)CCC(c2ccccc2)c2ccccc2)C1c1cccc([N+](=O)[O-])c1 (stereo unspecified)	?	-28%
COc1cccc2c1C(=O)c1c(O)c3c(c(O)c1C2=O)C[C@@](O)(C(C)=O)C[C@@H]3O[C@H]1C[C@H](N)[C@H](O)[C@H](C)O1	112µM*!	41%[29.6 µM]
